BCR signal inh: blocks chronic active B-cell receptor signaling; ABC-DLBCL IkBa-CBG/CBR reporter, luminescence ratio, 4 h; 340,000 tested, 0.05% active; Potency, µM (titrated, usually from 46.1 µM), hits mostly inhibitors; active = well fitted inhibition curve with a large enough effect in the signal ratio, with a control signal flat, not every such curve was filed as active; inconclusive = small, poorly fitted or top-dose-only effect, or effect the other way, or a change in a side signal; the % refers to the signal ratio
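Cell line TMD8 (human ABC DLBCL), stably expressing tet-inducible CBG68-IkBa fusion and CBR; IMDM/0.5% FBS; cpd up to 46 uM; dox induction, 4 h, 37C/5% CO2; dual luminescence; green/red ratio; MG132 control.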
D1 ag: human D1 receptor agonism; HEK293 T-REx D1 cells, calcium flux, agonist mode; activation, % at 2 µM; 360,000 tested, 1% active; AID 504660; in the data active = activation above about 30%
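Inducible HEK293 T-REx D1 cells, force-coupled to calcium signalling, were plated at 4000 cells/well with tetracycline and held overnight at 30 C. After no-wash calcium dye loading, compound-evoked calcium rise over 180 s flagged agonists.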
D1 antag: blocks dopamine activation of the human D1 receptor; HEK293 TREx D1 cells, calcium flux, dopamine EC80; stronger effect = lower value; P21728; AID 504652; 360,000 tested, 3.2% active; activity change, negative = inhibition, % at 10 µM; in the data active = activity change below about -30%
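Cells carrying a force-coupled, tetracycline-inducible human D1 receptor report calcium flux. Each well gets a 10 s baseline, compound with 180 s monitoring, then an EC80 dopamine stimulus with a second 180 s kinetic read.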
D1 PAM: human D1 dopamine receptor positive modulation; 360,000 tested, 0.036% active; P21728; AID 504651; HEK293 TREx D1 cells, calcium flux, dopamine EC20 potentiation; potentiation, % at 10 µM; in the data active = potentiation above about 30%
D3 ag: agonists of human D3 dopamine receptor | max activation, % | 410,000 tested, 0.58% active | D3R DiscoveRx beta-arrestin cells, luminescence, 90 min | P35462 | AID 652048; in the data active = max activation above about 30%
Target sequence (P35462 whole entry, looked up): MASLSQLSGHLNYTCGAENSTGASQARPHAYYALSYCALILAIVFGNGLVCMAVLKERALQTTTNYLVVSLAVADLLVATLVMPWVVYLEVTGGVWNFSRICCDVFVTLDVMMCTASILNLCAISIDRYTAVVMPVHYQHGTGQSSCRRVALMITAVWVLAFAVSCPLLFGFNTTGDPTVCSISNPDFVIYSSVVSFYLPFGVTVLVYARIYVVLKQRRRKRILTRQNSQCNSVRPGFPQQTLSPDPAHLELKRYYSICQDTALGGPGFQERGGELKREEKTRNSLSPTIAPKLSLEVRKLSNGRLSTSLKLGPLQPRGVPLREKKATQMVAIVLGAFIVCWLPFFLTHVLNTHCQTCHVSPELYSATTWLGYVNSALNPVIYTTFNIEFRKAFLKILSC
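Agonist-mode cell screen: cells plated at 1500/well and incubated overnight at 37 °C, then exposed to library compounds for 90 min at 37 °C. Detection reagent was added for 30–60 min at room temperature, and luminescence was read.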
DRD3 antagonist: antagonists of human D3 dopamine receptor. P35462. D3R cells, DiscoveRx beta-arrestin luminescence, antagonist mode; stronger effect = lower value. max response, negative = inhibition, %. 360,000 tested, 2.5% active. AID 652054; in the data active = max response below about -50%; inconclusive = no clear call, values can overlap the other calls
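Cells plated overnight at 1500 cells/well, then exposed to library compounds with dopamine controls for 90 minutes at 37 degrees C. DiscoveRx reagent added for 30–60 minutes at room temperature; luminescence read, quantitative HTS format.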
Of the large screens only hits and unclear results are named; the others gave an inactive call; ! = not active in a repeat. A selection: hits, their analogues and other compounds. The true share with any hit is near 6%.

CCC(=O)N1CCc2cc(S(=O)(=O)NCCN3CCC(C)CC3)ccc21	DRD3 antagonist -90.0
O=c1[nH][nH]c2c1[C@@H](c1ccc(F)cc1)O[C@H](CCc1ccccc1)C2	none (no result: BCR signal inh, D1 ag, D1 antag, D1 PAM)
COc1ccccc1NS(=O)(=O)c1cccc(C(=O)NC2CCN(Cc3ccccc3)CC2)c1	D1 antag -36.6, DRD3 antagonist -94.8
C[C@H](NCCc1ccc(O)cc1)[C@H](O)c1ccc(O)cc1	none
O=C(NCC(c1cccnc1)N1CCN(c2ccccc2F)CC1)C(=O)Nc1ccc(F)cc1F (configuration not stated)	none (no result: BCR signal inh, DRD3 antagonist)
CCc1ccc(S(=O)(=O)/N=C2\C=C(Nc3ccc(C(=O)O)cc3)C(=O)c3ccccc32)cc1	BCR signal inh inconclusive, DRD3 antagonist -68 (no result: D1 PAM)
COc1ccccc1CCNCc1ccc(OC)c(OCc2ccccc2)c1	BCR signal inh inconclusive, D1 ag 62, D1 antag -58, DRD3 antagonist inconclusive
CCOC(=O)N1CCN(C(=O)c2cccc(S(=O)(=O)Nc3ccccc3Cl)c2)CC1	none
CC1CCN(C(=O)c2cnn(-c3cccc(Cl)c3)c2C2CCN(C(=O)OC(C)(C)C)CC2)CC1	none (no result: BCR signal inh, DRD3 antagonist)
Cc1cc(C(=O)COC(=O)c2ccc[nH]c2=O)c(C)n1-c1ccccc1F	none
Cc1cccc(N2CCN(CC(O)COCc3cccs3)CC2)c1C (configuration not stated)	BCR signal inh inconclusive, D3 ag 57.9
CN(CCO)c1cc(Sc2nc3ccccc3s2)c2nonc2c1[N+](=O)[O-]	BCR signal inh inconclusive, DRD3 antagonist -84.1
CCN(CC)c1ccc(/C=C(\C#N)c2nc(-c3cccs3)c(NC(C)=O)s2)cc1	D1 ag 214 (no result: D3 ag, DRD3 antagonist)
O=C(Cn1nnc(-c2ccc(Cl)cc2)n1)NC1CC2CCC1C2 (configuration not stated)	D1 antag -34
COc1ccc(C(=O)N2CCN(Cc3ccccn3)CC2)cc1	none
CCCn1c(=O)c2sccc2n2c(CCCC(=O)Nc3ccccc3F)nnc12	none (no result: BCR signal inh, DRD3 antagonist)
Cc1ccc2cccc(NC(=O)C(C)Oc3ccc(Cl)cc3Cl)c2n1 (configuration not stated)	none (no result: BCR signal inh, DRD3 antagonist)
COC(=O)c1cc(=O)n(-c2ccccc2)c(=Nc2ccccc2)s1	BCR signal inh inconclusive, DRD3 antagonist -61.4
CCOC(=O)[C@@](C)(N)Cc1ccc(O)c(O)c1	none (no result: BCR signal inh, D1 ag, D1 antag, D1 PAM, DRD3 antagonist)
COc1ccc(N(CC(=O)NCc2ccc(C)cc2)S(=O)(=O)c2c(C)[nH]c(=O)[nH]c2=O)cc1	D1 antag -34.6!
N#CC1=C(N)Oc2c(oc(CO)cc2=O)C1c1ccccc1[N+](=O)[O-] (configuration not stated)	BCR signal inh inconclusive, D1 antag -35
CC(C)C(=O)Nc1c(C(=O)N2CCN(c3ccccc3F)CC2)oc2ccccc12	none (no result: BCR signal inh, DRD3 antagonist)
COc1ccccc1CNC(=O)CCCCn1c(=O)c2ccccc2n(Cc2ccccc2F)c1=O	none (no result: BCR signal inh, DRD3 antagonist)
COc1ccc(-c2nc(C)c(CCNC(=O)C(=O)Nc3cccc(F)c3)s2)cc1OC	none (no result: BCR signal inh, DRD3 antagonist)
Cc1nc2ccccc2c2oc(C(=O)NCCCN3CC(C)CC(C)C3)cc12 (configuration not stated)	DRD3 antagonist -65.3
CC(=O)N1CCN(C(=S)NC(=O)c2ccc(S(=O)(=O)N3CCOCC3)cc2)CC1	D1 antag -31
CCOC(=O)c1c(CSc2ccccc2)n(C)c2cc(Br)c(OC)c(O)c12	BCR signal inh inconclusive
O=C(NNC(=O)c1cc(-c2cccc(Br)c2)nc2ccccc12)c1csc(N2CCOCC2)n1	D1 antag -84.0
CCOc1ccc(-c2c(C)nn3c(C)c(C(=O)NCc4ccc(Cl)cc4)cnc23)cc1OCC	none (no result: BCR signal inh, DRD3 antagonist)
Cc1ccc(S(=O)(=O)/N=C2\C=C(Nc3cccc(C(=O)O)c3)C(=O)c3ccccc32)c(C)c1	BCR signal inh inconclusive, DRD3 antagonist -71
C=CCn1c(C)cc(C(=O)CSc2nc3ccccc3c(=O)[nH]2)c1C	DRD3 antagonist -62.2
CCc1nc2c(OCc3ccc(Cl)cc3Cl)cccn2c1N(C)C(C)=O	none (no result: BCR signal inh, D1 ag, D1 antag, D1 PAM)
